One test relates to Staphylococcus aureus. The following applies: Concentration 20 uM; ASSAY_TEST Inhibition of Bacterial Growth; detection method Absorption (OD600); MEDIA CAMHB; plate type 384well; NBS; CORNING #3640; time 18 hr.
Another test has as its system Escherichia coli. Particulars: Concentration 20 uM; ASSAY_TEST Inhibition of Bacterial Growth; detection method Absorption (OD600); MEDIA CAMHB; plate type 384well; NBS; CORNING #3640; time 18 hr.

Results with a measured potency or affinity are listed apart.

As a reminder, the Inhibition is the change of the read-out against control, counted positive when it falls. Regarding `CCOC(=O)c1c(NC(=O)c2c(F)c(F)c(F)c(F)c2F)sc(C(N)=O)c1C`, the Inhibition with Staphylococcus aureus was 12.42%; with Escherichia coli it was 12.47%.

As to `CC(C)(C)OC(=O)N1CCN(c2cc(-c3ccc(Oc4ccccc4)cc3)n[nH]2)CC1`, the Inhibition in the test on Staphylococcus aureus is given as 17.78%; in the test with Escherichia coli, 7.28%.

`CNC(=O)C1Cc2c([nH]c3cc(Cl)ccc23)C2(CCN(CCc3ccccc3)CC2)N1` (configuration not stated): the Inhibition is recorded as 24.47% with Staphylococcus aureus and 9.53% in the test with Escherichia coli.

In the case of `O=C(Cn1ccnc1[N+](=O)[O-])NCc1ccccc1` [BENZNIDAZOLE], the Inhibition in the test on Staphylococcus aureus is 21.81%; in the test with Escherichia coli it was 9.92%.

With `O=C(NCCN1CCCC1)c1cc(NCCCCN2CCC(F)(F)CC2)nc2ccc(Cl)cc12`, the results for the Inhibition in the test with Staphylococcus aureus and in the test with Escherichia coli were 22.5% and 8.02%, respectively.

As for `COc1ccccc1OCCCCn1c(C2CC2)nc2ccccc21`, the Inhibition in the test on Staphylococcus aureus is 12.87%; in the test with Escherichia coli it was 4.8%.

As for `O=C(c1[nH]nc2c1CCCC2)N1CCN(Cc2ccc3c(c2)OCO3)CC1`, the Inhibition is on record as 14.51% in the test with Staphylococcus aureus and 7.99% in the test on Escherichia coli.

For the compound `Cc1nnc(NCc2cccc(Cl)c2)c2ccccc12`, the Inhibition amounted to 21.63% with Staphylococcus aureus and 9.19% in the test on Escherichia coli.

Turning to `O=C(NCCN1CCCC1)c1cc(NCCN2CCOCC2)nc2ccc(Cl)cc12`, the Inhibition in the test with Staphylococcus aureus is recorded as 22.71%; in the test on Escherichia coli, 6.99%.

Take `O=C(C1CCN(c2cc(-n3cccc3)ncn2)CC1)N1CCc2ccccc2C1`: the Inhibition in the test on Staphylococcus aureus stood at 7.19%; with Escherichia coli it was 12.02%.

For the compound `CN(C)CCNC(=O)N1CCCN(c2ncnc3cc(-c4ccccc4)sc23)CC1`, the values for the Inhibition with Staphylococcus aureus and with Escherichia coli were 13.78% and 3.44%, respectively.
